Experiment [1] in a line: NS1 protein of Zika virus - qHTS assay to identify small molecule inhibitors in human HEK 293 cells (AID 1347053). Also: nearly all actives have a fitted effect of over 55% in size. Also: potency is read from the fitted curve at half-maximal effect. Summed up:
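In this cell-based screen, HEK 293 cultures received compound for one hour before Zika MR766 at MOI = 0.5. NS1 was quantified 24 hours later by TR-FRET, normalized to virus-free wells and infected wells.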
For orientation: qHTS replaces the single test concentration by a dilution series.

Experiment [2] is described as follows: qHTS of pediatric cancer cell lines to identify multiple opportunities for drug repurposing: Primary screen for TC32 cells (AID 1347089). Also: nearly all actives have a fitted effect of over 60% in size. Also: potency is read from the fitted curve at half-maximal effect. Summed up: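 A viability screen of TC32 cells was run over 48 h, with primary MIPE doses spanning 0.78 nM–46 µM and NPC doses 0.59 nM–46 µM. ATP luminescence (CellTiter-Glo) served as the read-out.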
Experiment [3] can be described thus: qHTS of pediatric cancer cell lines to identify multiple opportunities for drug repurposing: Primary screen for A673 cells (AID 1347092). Also: nearly all actives have a fitted effect of over 45% in size. Also: potency is read from the fitted curve at half-maximal effect. Summed up:
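Titration-based qHTS on A673 cells: MIPE compounds spanned 11 points (0.78 nM to 46 µM final), NPC compounds 8 points (0.59 nM to 46 µM final). Viability after 48 h was measured by ATP luminescence.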

Experiment [4] is described as follows: qHTS of pediatric cancer cell lines to identify multiple opportunities for drug repurposing: Primary screen for SK-N-MC cells (AID 1347093). Also: potency is read from the fitted curve at half-maximal effect. Put shortly:
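Metabolically active cells were quantified by ATP-dependent luminescence (CellTiter-Glo, 15 min at room temperature) following 48 h treatment. Cells had been plated at 500-1,000 per well and settled for 5 h beforehand.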

The nature of experiment [5]: qHTS of pediatric cancer cell lines to identify multiple opportunities for drug repurposing: Primary screen for BT-37 cells (AID 1347094). Also: potency is read from the fitted curve at half-maximal effect. Summed up:
(§1)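 Quantitative HTS format: each compound titrated (MIPE 11 points from 0.78 nM, NPC 8 points from 0.59 nM) onto cells plated 5 hours earlier. After 48 h at 37 degrees C, CellTiter-Glo luminescence was recorded.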

Experiment [6] is described as follows: qHTS of pediatric cancer cell lines to identify multiple opportunities for drug repurposing: Primary screen for NB-EBc1 cells (AID 1347095). Also: potency is read from the fitted curve at half-maximal effect. Put shortly: as §1
Experiment [7] can be described thus: qHTS of pediatric cancer cell lines to identify multiple opportunities for drug repurposing: Primary screen for Saos-2 cells (AID 1347097). Also: nearly all actives have a fitted effect of over 40% in size. Also: potency is read from the fitted curve at half-maximal effect. Summed up:
as §1

Experiment [8] is described as follows: qHTS of pediatric cancer cell lines to identify multiple opportunities for drug repurposing: Primary screen for SK-N-SH cells (AID 1347098). Also: nearly all actives have a fitted effect of over 65% in size. Also: potency is read from the fitted curve at half-maximal effect. Summed up:
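Cells (500-1,000/well) rested 5 h, then received compounds for 48 h; metabolically active cells were measured by CellTiter-Glo luminescence. Final concentrations spanned up to 46 µM (MIPE, 11-point) or 0.59 nM-46 µM (NPC, 8-point) in primary screens, 11-point in follow-ups.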

The nature of experiment [9]: qHTS of pediatric cancer cell lines to identify multiple opportunities for drug repurposing: Primary screen for DAOY cells (AID 1347090). Also: nearly all actives have a fitted effect of over 55% in size. Also: potency is read from the fitted curve at half-maximal effect. Put shortly:
(§2)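 Eight- or eleven-point concentration series, 48 h treatment at 37 degrees C in growth media; readout CellTiter-Glo luminescence. Potency and efficacy were taken from the concentration-response curves.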

A short description of experiment [10]: qHTS of pediatric cancer cell lines to identify multiple opportunities for drug repurposing: Primary screen for SJ-GBM2 cells (AID 1347091). Also: potency is read from the fitted curve at half-maximal effect. Summed up: as §2
The nature of experiment [11]: qHTS of pediatric cancer cell lines to identify multiple opportunities for drug repurposing: Primary screen for U-2 OS cells (AID 1347096). Also: nearly all actives have a fitted effect of over 50% in size. Summed up:
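Cells (500-1,000/well) in growth media were settled 5 h at 37 degrees C, then given compounds for 48 h. Viability was read as CellTiter-Glo luminescence. Primary runs used MIPE at 11 points (0.78 nM-46 µM) and NPC at 8 points (0.59 nM-46 µM); follow-ups used 11 points.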

Inconclusive results are not listed. Calls of active or inactive are those of the source. Calls follow the shape of the dose curve; as a rule, active = well fitted curve in the direction sought with a large enough effect; inconclusive = small, poorly fitted or top-dose-only effect, or another doubt; inactive = no such curve, though single readings can be large; an effect the other way counts as inactive or inconclusive.

Turning to `Cc1cccc(Nc2nc(N[C@@H]3CCCC[C@H]3N)ncc2C(N)=O)c1`, the Potency is 23.5 µM (active) in experiment [1]; 18.7 µM (active) in experiment [3]; 6.62 µM (active) in experiment [4]; 27.3 µM (active) in [5]; 8.33 µM (active) in [7]; 27.1 µM (active) in experiment [8]. Moreover, the Potency entry in [2] and in experiment [6] was “inactive” throughout.
For `CCC(=C(c1ccc(O)cc1)c1ccc(OCCNC)cc1)c1ccccc1`, the Potency entry in [1] and in [2] was “inactive” each time. In addition, the results for the Potency in experiment [3] and in experiment [8] were 37.2 µM (active) and 34.1 µM (active), respectively.
For the compound `CC(C)(C)c1nc(-c2cccc(NS(=O)(=O)c3c(F)cccc3F)c2F)c(-c2ccnc(N)n2)s1`, the Potency result in experiment [1], in experiment [2], in experiment [10], in experiment [5], in experiment [6] and in [8] was “inactive” each time. Also, the Potency in [9] is 18.7 µM (active); in experiment [4], 0.59 µM (active).
Consider `C[C@@H]1[C@H](C)CC[C@]2(C(=O)O)CC[C@]3(C)C(=CC[C@@H]4[C@@]5(C)CC[C@H](O)C(C)(C)[C@H]5CC[C@]43C)[C@@H]12`, for which the Potency entry in experiment [1], in experiment [5] and in experiment [11] was “inactive” each time. Besides, the Potency in experiment [2] is 19 µM (active); in experiment [4], 0.429 µM (active); in experiment [6], 13.6 µM (active); in [7], 9.59 µM (active); in experiment [8], 17.5 µM (active).
Turning to `CN1CCc2c(n(Cc3ccc(C(=O)NO)cc3)c3ccccc23)C1`, the Potency result in [1], in [2], in [11] and in experiment [7] was “inactive” throughout. For the same compound, the Potency is 16.6 µM (active) in [10], 14.8 µM (active) in experiment [3], 9.35 µM (active) in [4] and 16.6 µM (active) in experiment [6].
In the case of `Cc1cnc(CNC(=O)c2c(=O)c3ccc(N4CCCN(C)CC4)nc3n3c2sc2ccccc23)cn1`, the Potency result in [1], in experiment [9], in [3], in experiment [11] and in [7] was “inactive” throughout. For the same compound, the Potency in experiment [6] was 6.45 µM (active).
For the compound `O=c1[nH]nc(OCCCc2ccc(Cl)cc2)c(NCc2cccnc2)c1Br`, the Potency entry in experiment [1] and in experiment [8] was “inactive” throughout. The Potency was 23.5 µM (active) in experiment [10], 9.35 µM (active) in [3], 10.5 µM (active) in [4] and 26.4 µM (active) in experiment [7].
Consider `C[C@H]1COC2=C1C(=O)C(=O)c1c2ccc2c1CCCC2(C)C`, for which the Potency entry in experiment [1], in experiment [2], in [3], in [11] and in experiment [8] was “inactive” each time. Moreover, the values for the Potency in experiment [10] and in experiment [7] were 20.9 µM (active) and 5.9 µM (active), respectively.
As for `C[C@@H]1[C@H](O)[C@@H](C)C=CC=CC=CC=CC=CC=CC=C[C@H](O[C@@H]2O[C@H](C)[C@H](O)[C@H](N)[C@@H]2O)C[C@@H]2O[C@](O)(C[C@@H](O)C[C@@H](O)[C@H](O)CC[C@@H](O)C[C@@H](O)CC(=O)O[C@H]1C)C[C@H](O)[C@@H]2C(=O)O`, the Potency entry in [1], in [9], in [10], in experiment [5], in [11] and in experiment [7] was “inactive” each time. Further, the Potency is 0.148 µM (active) in experiment [3] and 0.118 µM (active) in experiment [4].
`COc1c(C)cnc(Cn2cnc3c(Cl)nc(N)nc32)c1C`: the Potency entry in [1] was “inactive”. For the same compound, the Potency in experiment [10] was 0.296 µM (active); in [3], 0.235 µM (active); in [4], 0.132 µM (active); in experiment [6] it was 0.118 µM (active); in [8], 0.341 µM (active).
For the compound `CC[C@H](C)n1cc(C)c2c(C(=O)NCc3c(C)cc(C)[nH]c3=O)cc(-c3ccc(N4CCNCC4)nc3)cc21`, the Potency result in experiment [1], in experiment [2], in experiment [6] and in experiment [11] was “inactive” throughout. Further, the Potency in experiment [9] was 11.8 µM (active); in experiment [3], 1.48 µM (active); in experiment [5] it was 19.3 µM (active); in experiment [8] it was 6.07 µM (active).
On to `Cc1cn([C@@H]2C[C@@H](O)[C@H](CO)O2)c(=O)[nH]c1=O`, for which the Potency result in experiment [1], in [2], in [9], in [5], in experiment [6] and in experiment [11] was “inactive” throughout. The Potency entry in experiment [7] and in [8] was “inactive” each time.
As to `Nc1ccn([C@@H]2O[C@H](CO)[C@@H](O)[C@H]2O)c(=O)n1`, the Potency result in experiment [1], in experiment [11] and in experiment [8] was “inactive” each time. Moreover, the Potency is 0.0294 µM (active) in experiment [2], 0.0235 µM (active) in experiment [3], 0.0077 µM (active) in experiment [5] and 33.2 µM (active) in [6].
Take `O=C(CCCN1CCN(c2ccc(F)cc2)CC1)NC1c2ccccc2CSc2ccccc21` (centres undefined): the Potency result in [1] was “inactive”. For the same compound, the Potency in experiment [9] was 14.8 µM (active); in experiment [3], 11.8 µM (active); in experiment [4], 20.9 µM (active).
For the compound `C[C@@H]1CC=CC=CC=CC=C[C@@H](O[C@@H]2O[C@H](C)[C@@H](O)[C@H](N)[C@H]2O)C[C@@H]2O[C@](O)(C[C@@H](O)C[C@@H]3O[C@@H]3C=CC(=O)O1)C[C@H](O)[C@@H]2C(=O)O`, the Potency result in experiment [1], in experiment [2], in experiment [10], in experiment [11], in [7] and in experiment [8] was “inactive” throughout. In addition, in experiment [9], the Potency was 7.43 µM (active).
Consider `Cc1ccc2c(c1)C(=O)[C@]1(O)CCN(c3ccccc3)C1=N2`, for which the Potency entry in [1], in [2], in [9], in experiment [11] and in [7] was “inactive” throughout. Besides, the Potency in experiment [4] is 20.9 µM (active); in experiment [6], 7.43 µM (active).
Regarding `C[C@@]1(C(=O)Nc2ccc(F)nc2)CCCN1c1nc(Nc2cc(C3CC3)[nH]n2)c2cccn2n1`, the Potency entry in experiment [1] and in experiment [11] was “inactive” throughout. For the same compound, the Potency was 0.165 µM (active) in [2]; 0.187 µM (active) in [10]; 0.0935 µM (active) in experiment [3]; 0.0264 µM (active) in experiment [6]; 1.05 µM (active) in experiment [7]; 1.92 µM (active) in experiment [8].
In the case of `Fc1ccc(CNc2ncnc3ccc(F)cc23)cc1`, the Potency entry in experiment [1], in experiment [10] and in experiment [11] was “inactive” each time. Also, the Potency in experiment [9] is 7.43 µM (active); in experiment [3], 9.35 µM (active); in experiment [4] it was 16.6 µM (active).

(Values after PubChem BioAssay (NCATS).)
